PubChem BioAssay (NCI)
Values joined by “and” are separate entries in the source; they are usually repeats but may differ in a detail not shown here. Identical values can stand only once. About 83,000 compounds went through this panel and 20% of them were active in at least one assay; those are over-represented in the sample as a whole.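 For each line, cells grew in 96-well plates with the test compound present at a single concentration for 48 hours.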 Active and inactive are the calls of the source. The calls were made as follows: active = growth percent below 10; inactive = the rest.

What was measured:
Assay in all cases: NCI-60 one-dose screen, 48 h (100 = growth as untreated, 0 = no growth, -100 = all killed)
SR leukemia = conditions: 10 µM unless noted
OVCAR-8 ovarian = conditions: 10 µM unless noted
OVCAR-5 ovarian = conditions: 10 µM unless noted
IGROV1 ovarian = conditions: 10 µM unless noted
OVCAR-3 ovarian = conditions: 10 µM unless noted
HS 578T breast = conditions: 10 µM unless noted
NCI/ADR-RES ovarian = conditions: 10 µM unless noted
T-47D breast = conditions: 10 µM
BT-549 breast = conditions: 10 µM unless noted
MDA-MB-435 melanoma = conditions: 10 µM unless noted
SW-620 colon = conditions: 10 µM unless noted
MCF7 breast = conditions: 10 µM unless noted
HCT-116 colon = conditions: 10 µM unless noted
HCC-2998 colon = conditions: 10 µM unless noted
KM12 colon = conditions: 10 µM unless noted
OVCAR-4 ovarian = conditions: 10 µM unless noted
SK-OV-3 ovarian = conditions: 10 µM
RPMI-8226 leukemia = conditions: 10 µM

Measured: growth

O=c1oc2ccccc2cc1-c1csc(N=Nc2c(O)[nH]c3ccc(Br)cc23)n1
inactive: SR leukemia 114% | OVCAR-8 ovarian 102% | OVCAR-5 ovarian 97.6% | IGROV1 ovarian 99.8% | OVCAR-3 ovarian 108% | HS 578T breast 93.3% | NCI/ADR-RES ovarian 103% | T-47D breast 107% | BT-549 breast 102% | MDA-MB-435 melanoma 98.8% | SW-620 colon 103% | MCF7 breast 94% | HCT-116 colon 98.1% | HCC-2998 colon 102% | KM12 colon 103%

O=S(=O)(OCCO)c1ccccc1
inactive: SR leukemia 100% | OVCAR-8 ovarian 90.6% | OVCAR-5 ovarian 92% | OVCAR-4 ovarian 109% | IGROV1 ovarian 113% | OVCAR-3 ovarian 112% | HS 578T breast 108% | NCI/ADR-RES ovarian 102% | BT-549 breast 105% | MDA-MB-435 melanoma 98.2% | SW-620 colon 101% | MCF7 breast 94.9% | HCT-116 colon 104% | HCC-2998 colon 113% | KM12 colon 103%

Nc1nc(-c2ccnc(Cl)c2)nn1-c1nc2ccccc2s1
inactive: SR leukemia 120% | OVCAR-8 ovarian 102% | OVCAR-5 ovarian 95.9% | OVCAR-4 ovarian 102% | IGROV1 ovarian 99.1% | OVCAR-3 ovarian 114% | HS 578T breast 96.8% | NCI/ADR-RES ovarian 104% | BT-549 breast 106% | MDA-MB-435 melanoma 107% | SW-620 colon 106% | MCF7 breast 97.2% | HCT-116 colon 107% | HCC-2998 colon 104% | KM12 colon 101%

COc1cccc(Nc2nc(NCCO)c3ccccc3n2)c1
inactive: SR leukemia 47.1% | OVCAR-8 ovarian 81.9% | OVCAR-5 ovarian 101% | SK-OV-3 ovarian 102% | OVCAR-3 ovarian 61.5% | HS 578T breast 62.4% | NCI/ADR-RES ovarian 63.9% | T-47D breast 75.2% | BT-549 breast 72.9% | MDA-MB-435 melanoma 72.3% | SW-620 colon 64.5% | MCF7 breast 76.8% | HCT-116 colon 72.1% | HCC-2998 colon 87.5% | KM12 colon 51.2%

COc1cc2cc(Oc3ccc(NC(=O)Nc4cccc(C(F)(F)F)c4)cc3)c(C)nc2cc1OCCN1CCCCC1
active: SR leukemia -19.4% | OVCAR-4 ovarian -12.9% | IGROV1 ovarian -31.2% | OVCAR-3 ovarian -92.6% | HS 578T breast -53.6% | MDA-MB-435 melanoma -92.8% | SW-620 colon -82% | MCF7 breast -80.4% | HCT-116 colon -23.1% | HCC-2998 colon -50% | KM12 colon -92.2%
inactive: OVCAR-5 ovarian 61.6% | BT-549 breast 79.5%

COc1cc(Cn2cc(F)c(=O)[nH]c2=O)cc(OC)c1
inactive: SR leukemia 103% [50 µM] | OVCAR-8 ovarian 101% [50 µM] | OVCAR-5 ovarian 101% [50 µM] | OVCAR-4 ovarian 108% [50 µM] | IGROV1 ovarian 106% [50 µM] | OVCAR-3 ovarian 126% [50 µM] | HS 578T breast 96.7% [50 µM] | NCI/ADR-RES ovarian 112% [50 µM] | BT-549 breast 95.4% [50 µM] | MDA-MB-435 melanoma 109% [50 µM] | SW-620 colon 102% [50 µM] | MCF7 breast 104% [50 µM] | HCT-116 colon 111% [50 µM] | HCC-2998 colon 114% [50 µM] | KM12 colon 108% [50 µM]

COC(=O)c1c2c(c(C)[n+]([O-])c1C)C(=O)C=C(NCc1ccc(F)cc1)C2=O
active: SR leukemia 2.14% | OVCAR-8 ovarian 2.54% | OVCAR-5 ovarian -68.8% | IGROV1 ovarian -59.4% | OVCAR-3 ovarian -35.9% | HS 578T breast -16.6% | NCI/ADR-RES ovarian -16.7% | T-47D breast -41.1% | BT-549 breast -91.3% | MDA-MB-435 melanoma -93.1% | SW-620 colon -9.71% | MCF7 breast -60.6% | HCT-116 colon 0.358% | HCC-2998 colon -40.2% | KM12 colon 1.23%

COc1ccc(/C=C(\C#N)c2cc3ccccc3n2C)cc1
inactive: SR leukemia 18.7% | OVCAR-8 ovarian 34.2% | OVCAR-5 ovarian 39.7% | OVCAR-4 ovarian 37.1% | IGROV1 ovarian 34.7% | BT-549 breast 51.2% | SW-620 colon 20% | MCF7 breast 15.4% | HCT-116 colon 18.2% | HCC-2998 colon 24.8% | KM12 colon 16.8%
active: OVCAR-3 ovarian -34.3% | HS 578T breast 2.89% | NCI/ADR-RES ovarian 8.82% | MDA-MB-435 melanoma -49.1%

Fc1c[c-]c(-c2ccccn2)c(F)c1.Fc1c[c-]c(-c2ccccn2)c(F)c1.[Cl][Pt+].[Cl][Pt+].c1ccc([PH+](C[PH+](c2ccccc2)c2ccccc2)c2ccccc2)cc1
inactive: SR leukemia 19.7% | OVCAR-8 ovarian 15.1% | OVCAR-5 ovarian 49.2% | IGROV1 ovarian 21.2% | HS 578T breast 26.1% | NCI/ADR-RES ovarian 97.9% | BT-549 breast 15.8% | SW-620 colon 15.5% | HCC-2998 colon 22.4% | KM12 colon 12.3%
active: OVCAR-4 ovarian 6.98% | OVCAR-3 ovarian 7.81% | MDA-MB-435 melanoma 5.73% | MCF7 breast 8.56% | HCT-116 colon 8.2%

c1ccc(-c2n(Cc3ccc4ccccc4c3)c3ccccc3[n+]2Cc2ccc3ccccc3c2)cc1
inactive: NCI/ADR-RES ovarian 46.4%
active: SR leukemia -23.6% | OVCAR-8 ovarian -22.9% | OVCAR-5 ovarian 2.69% | OVCAR-4 ovarian -4.85% | IGROV1 ovarian -77.5% | OVCAR-3 ovarian -84.2% | HS 578T breast -33.8% | BT-549 breast -28.2% | MDA-MB-435 melanoma -76.4% | SW-620 colon -48.5% | MCF7 breast -44.2% | HCT-116 colon -85.4% | HCC-2998 colon -79.3% | KM12 colon -86.8%

CC1=CN2C(=NC3=C(CCCC/C3=C\c3ccccc3)C2c2ccccc2)S1 (stereo unspecified)
inactive: RPMI-8226 leukemia 112% | OVCAR-8 ovarian 102% | OVCAR-5 ovarian 106% | OVCAR-4 ovarian 95.8% | SK-OV-3 ovarian 88.5% | IGROV1 ovarian 97.9% | OVCAR-3 ovarian 110% | HS 578T breast 92.8% | T-47D breast 91% | BT-549 breast 108% | MDA-MB-435 melanoma 99.6% | SW-620 colon 103% | MCF7 breast 94.6% | HCT-116 colon 97.6% | HCC-2998 colon 103% | KM12 colon 100%

COc1cc(-c2nc(Nc3nc4ccccc4[nH]3)nc(N)c2C#N)cc(OC)c1OC
inactive: RPMI-8226 leukemia 69.8% | OVCAR-8 ovarian 79.6% | OVCAR-5 ovarian 101% | OVCAR-4 ovarian 72.8% | SK-OV-3 ovarian 52.6% | IGROV1 ovarian 43% | OVCAR-3 ovarian 15.1% | NCI/ADR-RES ovarian 97.9% | T-47D breast 57.8% | BT-549 breast 71.3% | MDA-MB-435 melanoma 14.5% | MCF7 breast 30.9% | HCT-116 colon 43.3% | HCC-2998 colon 81.2% | KM12 colon 36.6%

COc1ccc(/C=C2\Oc3cc(C)c(Cl)cc3C2=O)cc1OC
inactive: SR leukemia 73.2% | OVCAR-8 ovarian 102% | OVCAR-5 ovarian 98.3% | OVCAR-4 ovarian 82.3% | IGROV1 ovarian 103% | OVCAR-3 ovarian 108% | HS 578T breast 109% | NCI/ADR-RES ovarian 107% | BT-549 breast 89.1% | MDA-MB-435 melanoma 96.6% | SW-620 colon 104% | MCF7 breast 83.1% | HCT-116 colon 84.6% | HCC-2998 colon 116% | KM12 colon 100%

c1ccc(-c2nc(N3CCOCC3)c3c4c(sc3n2)CCCCCC4)nc1
active: MCF7 breast 3.9%
inactive: RPMI-8226 leukemia 33.3% | OVCAR-8 ovarian 42.4% | OVCAR-5 ovarian 57.2% | OVCAR-4 ovarian 42.2% | SK-OV-3 ovarian 65.7% | IGROV1 ovarian 42.1% | OVCAR-3 ovarian 68.2% | HS 578T breast 53.4% | NCI/ADR-RES ovarian 25.9% | T-47D breast 17.8% | BT-549 breast 58.3% | MDA-MB-435 melanoma 61.9% | SW-620 colon 86.9% | HCT-116 colon 27.7% | HCC-2998 colon 72.7% | KM12 colon 44.7%

Nc1cccc2c(=S)c3ccccc3[nH]c12
inactive: SR leukemia 111% | OVCAR-8 ovarian 93.7% | OVCAR-5 ovarian 92.9% | OVCAR-4 ovarian 83% | IGROV1 ovarian 86.9% | OVCAR-3 ovarian 91% | HS 578T breast 94.3% | NCI/ADR-RES ovarian 101% | BT-549 breast 102% | MDA-MB-435 melanoma 106% | SW-620 colon 92.6% | MCF7 breast 85.6% | HCT-116 colon 93.4% | HCC-2998 colon 106% | KM12 colon 102%

CN1CCc2cccc3c2C1Cc1ccc(O)c(O)c1-3 (stereo unspecified)
inactive: OVCAR-8 ovarian 89% | OVCAR-5 ovarian 88.3% | IGROV1 ovarian 76.2% | OVCAR-3 ovarian 28% | HS 578T breast 99.1% | NCI/ADR-RES ovarian 81% | T-47D breast 89.3% | BT-549 breast 81.6% | MDA-MB-435 melanoma 98.6% | SW-620 colon 34.8% | MCF7 breast 81.6% | HCT-116 colon 77% | HCC-2998 colon 86.5% | KM12 colon 96.4%

N#CCCN1CCN(CCC#N)C1=S
inactive: OVCAR-8 ovarian 98.1% | OVCAR-5 ovarian 101% | OVCAR-4 ovarian 108% | SK-OV-3 ovarian 108% | OVCAR-3 ovarian 110% | HS 578T breast 104% | NCI/ADR-RES ovarian 102% | T-47D breast 108% | BT-549 breast 99.6% | MDA-MB-435 melanoma 106% | SW-620 colon 101% | MCF7 breast 101% | HCT-116 colon 101% | KM12 colon 109%

N#Cc1cnn2c1n[n+]([O-])c1ccc(Cl)cc12
active: MCF7 breast 9.63% [100 µM] and -99.2% [100 µM]

CCCCCCCCCCCCCC1=C(O)C(=O)C(CC2=C(O)C(=O)C(CCCCCCCCCCCCC)=C(O)C2=O)=C(O)C1=O
active: MCF7 breast 2.9% [100 µM] and -79.8% [100 µM]
